This note sets out measurements from PubChem BioAssay (Tox21).

Records with an inconclusive call do not appear. Entries that show only a call come without a potency. A number with no mark means an inactive call. The source made the active and inactive calls. Calls come from the whole dose curve.

Progesterone receptor (Homo sapiens), sequence (P06401 whole entry, looked up): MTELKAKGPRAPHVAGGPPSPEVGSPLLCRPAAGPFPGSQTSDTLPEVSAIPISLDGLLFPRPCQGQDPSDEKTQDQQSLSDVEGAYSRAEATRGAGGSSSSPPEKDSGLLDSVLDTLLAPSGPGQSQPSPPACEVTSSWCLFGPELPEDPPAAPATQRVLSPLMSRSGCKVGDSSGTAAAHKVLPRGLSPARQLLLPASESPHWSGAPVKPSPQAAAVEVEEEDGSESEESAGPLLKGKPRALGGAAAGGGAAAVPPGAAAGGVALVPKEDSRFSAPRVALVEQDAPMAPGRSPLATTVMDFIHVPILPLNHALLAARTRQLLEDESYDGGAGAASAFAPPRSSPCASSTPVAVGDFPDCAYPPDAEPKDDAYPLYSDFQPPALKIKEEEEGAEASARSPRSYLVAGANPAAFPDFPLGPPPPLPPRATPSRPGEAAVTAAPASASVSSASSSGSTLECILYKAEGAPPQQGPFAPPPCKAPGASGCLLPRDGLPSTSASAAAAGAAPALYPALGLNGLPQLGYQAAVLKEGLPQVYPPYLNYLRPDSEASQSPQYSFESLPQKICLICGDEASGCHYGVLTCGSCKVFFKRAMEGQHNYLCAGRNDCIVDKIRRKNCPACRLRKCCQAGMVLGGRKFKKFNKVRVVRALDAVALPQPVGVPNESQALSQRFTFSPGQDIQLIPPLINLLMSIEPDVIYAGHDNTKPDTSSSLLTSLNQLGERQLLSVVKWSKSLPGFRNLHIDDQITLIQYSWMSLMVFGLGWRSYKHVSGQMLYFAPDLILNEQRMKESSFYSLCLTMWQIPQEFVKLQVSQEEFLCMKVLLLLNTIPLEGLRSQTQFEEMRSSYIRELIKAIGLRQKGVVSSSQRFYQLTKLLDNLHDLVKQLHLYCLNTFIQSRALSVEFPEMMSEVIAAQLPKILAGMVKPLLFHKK

This test concerns the target Progesterone receptor (Homo sapiens) (UniProt P06401). Kind of test: qHTS assay to identify small molecule agonists of the progesterone receptor (PR) signaling pathway (AID 1346784). Note: nearly all actives have a fitted effect of over 30% in size. The note with it: PR-UAS-bla HEK293T, beta-lactamase FRET ratio, 16 h; series mostly up to 92.4 µM. Put shortly:
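Beta-lactamase reporter read-out: after 16 hr compound treatment at 37C and a further 2 hr at room temperature with LiveBLAzer B/G FRET substrate, fluorescence was measured in PR-UAS-bla HEK 293T cells grown in 2% charcoal-stripped serum.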
For the compound `CCC(N)(CO)CO`, the Potency entry is “inactive”.
On the same count and under the same terms, for `COc1cc(-c2nc(NC(=O)c3cc4cc(C)cc(C)c4n3CC(=O)O)sc2CCC2CCCCC2)c(OC)cc1Cl` the value was “inactive”.
On the same count and under the same terms, the result for `O=C(OCC1CO1)C1CCCCC1C(=O)OCC1CO1` (stereo unspecified) reads “inactive”; that for `CSc1ccc(/C=C2/C(C)=C(CC(=O)O)c3cc(F)ccc32)cc1`, “inactive”; that for `O=C1C=CC(=O)N1c1ccc(Cc2ccc(N3C(=O)C=CC3=O)cc2)cc1`, “inactive”.
Consider `CN(C)[C@@H]1C(=O)C(C(N)=O)=C(O)[C@@]2(O)C(=O)C3=C(O)c4c(O)cccc4C[C@H]3C[C@@H]12`, for which the Potency result is “inactive”.
On to `Cc1nc(-c2ccc3c(c2)CCN(CCC2CCC(NC(=O)/C=C/c4ccc(F)cc4)CC2)CC3)no1` (stereo unspecified), for which the Potency result is “inactive”.
Same read-out and setting: for `CC(C)n1nc(-c2cc3cc(O)ccc3[nH]2)c2c(N)ncnc21` the value was “inactive”.
Still for that read-out and setting: the result for `Fc1ccc([C@@H]2CCNC[C@H]2COc2ccc3c(c2)OCO3)cc1` reads “inactive”; that for `O=[N+]([O-])c1cc(Cl)c(Cl)c(Cl)c1Cl`, “inactive”.
On the same count and under the same terms, for `CCCCCCCCn1sc(Cl)c(Cl)c1=O` the value was “inactive”; for `O=C(Oc1ccccc1)c1ccccc1C(=O)Oc1ccccc1`, “inactive”; for `O=C1c2ccccc2Cc2ccccc21`, “inactive”.
For the compound `CCC(CN)=C(c1ccccc1)c1ccccc1`, the Potency entry was “inactive”.
As to `O=c1[nH]cnc2nc[nH]c12`, the Potency entry is “inactive”.
Same read-out and setting: the result for `Nc1cc(C(F)(F)F)ccc1S` reads “inactive”; that for `C[C@@H](NCCCc1cccc(C(F)(F)F)c1)c1cccc2ccccc12`, “inactive”; that for `Oc1cccc2cc3cccc(O)c3c(O)c12`, “inactive”.
The same measure, in the same setting: for `O=C(O)c1c(Cl)cccc1Cl` the value was “inactive”; for `CCCCCCCC(=O)[O-].CCCCCCCC(=O)[O-].[Zn+2]`, “inactive”; for `Cc1oc(-c2ccccc2)nc1CCC(=O)c1ccc(CC2SC(=O)NC2=O)cc1` (stereo unspecified), “inactive”.
Still for that read-out and setting: the result for `COc1c(C)c2c(c(O)c1C/C=C(\C)CCC(=O)O)C(=O)OC2` reads “inactive”; that for `CC(C)(C)CC(C)(C)c1ccc(OCCOCC[N+](C)(C)Cc2ccccc2)cc1`, “inactive”; that for `CCC(C)(C)C1CCCCC1OC(C)=O` (stereo unspecified), “inactive”.
`Cn1cc(C(=O)[C@@H]2CCc3nc[nH]c3C2)c2ccccc21`: the Potency result is “inactive”.
The same measure, in the same setting: for `CSc1ccc(C(=O)c2[nH]c(=O)[nH]c2C)cc1` the value was “inactive”; for `C[n+]1ccn(Cc2ccccc2)c1`, “inactive”.
Consider `CC(NN)c1ccccc1` (stereo unspecified), for which the activation is -0.517% [at 19 µM].
In the case of `NNc1nc(-c2ccc([N+](=O)[O-])cc2)cs1`, the Potency entry was “inactive”.
On the same count and under the same terms, the result for `COc1ccc(C(=O)/C(Br)=C\C(=O)O)cc1` reads “inactive”.
In the case of `CC(C)=CCOc1ccc(/C=C/C(=O)c2ccc(OCC=C(C)C)cc2OCC(=O)O)cc1`, the Potency entry was “inactive”.
Still for that read-out and setting: for `Cc1cccc(CN2CCN(C(c3ccccc3)c3ccc(Cl)cc3)CC2)c1` (stereo unspecified) the value was “inactive”.
The same measure, in the same setting: for `N#CSc1ccc(N)c([N+](=O)[O-])c1` the value was “inactive”; for `O=C(c1ccc(F)cc1)C1CCN(CCn2c(=O)[nH]c3ccccc3c2=O)CC1`, “inactive”; for `CCCCCCCCCCCCCCCC[N+](C)(C)CCN(Cc1ccc(OC)cc1)c1ncccn1`, “inactive”.
The same measure, in the same setting: for `O=C(O)c1cc(O)c2c(c1)C(=O)c1cccc(O)c1C2=O` the value was “inactive”.
